# According to PubChem BioAssay AID485276 (Southern Research Specialized Biocontainment Screening …, 2010):
# Results with a measured potency or affinity are listed apart. Activity calls are given as the source filed them. No rule for the calls is given here.
# Experiment: antiviral efficacy against SV40, host toxicity – BSC cells, set 3, confirmation (AID 485276)
# Settings: series mostly up to 200 µM
row,Structure (SMILES),outcome
1,CC(C)(c1ccccc1)n1nnc(-c2ccccc2)n1,inactive
2,Oc1c(Cl)cc(Cl)cc1Sc1cc(Cl)cc(Cl)c1O,inactive
3,Oc1ccc(C2(c3ccc(O)cc3)CC2)cc1,inactive
4,Oc1ccc(Cl)cc1Cc1cc(Cl)ccc1O,inactive
5,Oc1ccc(Oc2ccc(O)cc2)cc1,inactive
6,CC(C)(c1ccc(O)cc1)c1ccc(Cl)cc1,inactive
